In PubChem BioAssay (Tox21):
Values without a mark were called inactive. Results filed as inconclusive are left out. Where a call stands in place of a potency, no number is given. Activity calls are given as the source filed them. Unless noted, calls follow the shape of the full dose curve.

Columns and labels:
[1] = Nuclear factor erythroid 2-related factor 2/antioxidant responsive element (Nrf2/ARE) small molecule agonists: qHTS cell viability counter screen in human keratinocytes (AID 1919968; active = well fitted curve in the direction sought with a large enough effect in the repeat runs; an effect the other way counts as inactive or inconclusive; also: nearly all actives have a fitted effect of over 55% in size)
Procedure, shortened: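 Cells of the KeratinoSens line were plated at 1,500 per well and left for 5 h before compound transfer from DMSO stocks. After a 23 h incubation (37 C, 5% CO2), CellTiter-Fluor was added. Signal was taken as fluorescence intensity 1 h later.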

[2] = Nuclear factor erythroid 2-related factor 2/antioxidant responsive element (Nrf2/ARE) small molecule agonists: luciferase reporter gene qHTS assay in human keratinocytes (AID 1919969); also: nearly all actives have a fitted effect of over 35% in size
[3] = biological target: Gonadotropin-releasing hormone receptor (Homo sapiens) (UniProt P30968); assay: Human gonadotropin-releasing hormone receptor (GnRHR) small molecule agonists, calcium flux assay in GnRHR-HEK293 cells (AID 1920063); also: nearly all actives have a fitted effect of over 35% in size
Procedure, shortened: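 Compounds dissolved in DMSO are pin-transferred onto dye-loaded GnRHR-HEK293 cells, which were seeded 18 h before at 37 C/5% CO2. Calcium signal is read as fluorescence intensity at 1 s intervals for 3 min.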

[4] = biological target: KiSS-1 receptor (Homo sapiens) (UniProt Q969F8); assay: Human kisspeptin (KISS1R) small molecule agonists, calcium flux assay in KISS1R-HEK293 cells (AID 1920064; active = well fitted curve in the direction sought with a large enough effect in the repeat runs; an effect the other way counts as inactive or inconclusive)
Procedure, shortened: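 Cell line: HEK293, stable human KISS1R. Dye loading 1 h at 37 C after 18 h culture. Read: kinetic fluorescence, 480/540 nm, 3 min at 1 s intervals.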

[5] = G protein-coupled receptor (GPCR) small molecule agonists, calcium flux assay: HEK293 wild type cell line counter screen (AID 1920065)
Procedure, shortened: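 Tox21 10K compounds, 15 concentrations each in triplicate, pin-transferred in DMSO onto dye-loaded cells; kinetic read at 480/540 nm for 3 min, 1 s intervals.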

[6] = p53 small molecule agonists, cell-based qHTS assay with human liver microsomes: qHTS cell viability counter screen (AID 1963579); also: nearly all actives have a fitted effect of over 45% in size
Procedure, shortened: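 In this multiplexed counter screen, the reporter plates were subsequently treated with CellTiter-Glo so that cell viability, reflected by luminescence, could be recorded for p53RE-bla cells dosed 16 h with compounds under microsomal activation (HLM and NADPH).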

[7] = p53 small molecule agonists, cell-based qHTS assay: qHTS cell viability counter screen (AID 1963581); also: nearly all actives have a fitted effect of over 45% in size
Procedure, shortened: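 ATP content measured by luminescence in HCT-116 p53RE-bla cells treated 16 h at 37 C, same wells as the reporter screen.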

[8] = biological target: Muscarinic acetylcholine receptor M1 (Homo sapiens) (UniProt P11229); assay: Cholinergic receptor muscarinic 1 (CHRM1) small molecule antagonists, cell-based qHTS assay (AID 1963588); also: nearly all actives have a fitted effect of over 40% in size
Procedure, shortened: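 Compounds were tested at 15 concentrations in three independent runs. Dye-loaded CHRM1-CHO cells were exposed 5 min at room temperature before stimulation by acetylcholine added at 50nM. Intracellular calcium was read kinetically on FDSS for 3 min.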

[9] = biological target: Muscarinic acetylcholine receptor M1 (Homo sapiens) (UniProt P11229); assay: Cholinergic receptor muscarinic 1 (CHRM1) small molecule agonists, cell-based qHTS assay (AID 1963589); also: nearly all actives have a fitted effect of over 35% in size
Procedure, shortened: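 Homogeneous fluorescence calcium flux, agonist mode. Human M1-expressing CHO cells; compound dosed at 15 concentrations, three independent runs; signal sampled every 1 sec.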

[10] = cAMP Responsive Elements (CRE) small molecule agonists, cell-based qHTS assay (AID 1963590)
Procedure, shortened: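 HEK 293T cells stably bearing CRE-bla were plated at 2,000 cells per well and rested 18 h. Compounds, positive controls or DMSO were added for 3 h at 37 C. LiveBLAzer B/G substrate was then loaded for 2 h at room temperature.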

[11] = cAMP Responsive Elements (CRE) small molecule antagonists, cell-based qHTS assay (AID 1963591; active = well fitted inhibition curve with a large enough effect in the signal ratio in the repeat runs, not every such curve was filed as active; the % refers to the signal ratio)
Procedure, shortened: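 First, CRE-bla HEK293T cells settled 18 h at 37 C. Next, compound and 0.25 uM final NKH477 were applied for 3 h. Last, LiveBLAzer B/G substrate was loaded for 2 h at room temperature.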

[12] = biological target: Beta-2 adrenergic receptor (Homo sapiens) (UniProt P07550); assay: Adrenergic beta2 receptor (ADRB2) small molecule antagonists, cell-based qHTS assay (AID 1963592); also: series mostly up to about 92 µM; nearly all actives have a fitted effect of over 50% in size
Procedure, shortened: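 Assay format: CHO-ADRB2 cells, 18-20hr seeding at 37C/5% CO2, then compound plus 1nM isoproterenol agonist mix for 0.5hr RT. Homogeneous time-resolved fluorescence cAMP detection after 1hr, expressed as 665/615 nm ratio.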

[13] = biological target: Beta-2 adrenergic receptor (Homo sapiens) (UniProt P07550); assay: Adrenergic beta2 receptor (ADRB2) small molecule agonists, cell-based qHTS assay (AID 1963593);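 also: CHO cells stably overexpressing human ADRB2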
Procedure, shortened: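 CHO cells stably over-expressing ADRB2 were plated overnight at 37C, then dosed with compounds plus a stimulation mix containing 100uM IBMX and 25uM Ro-20-1724 for 0.5hr at room temperature. cAMP was measured by HTRF competition, 1hr.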

[14] = biological target: D(2) dopamine receptor (Homo sapiens) (UniProt P14416); assay: Dopamine D2 receptor (DRD2) small molecule antagonists, cell-based qHTS assay (AID 1963595; active = well fitted inhibition curve with a large enough effect in the signal ratio in the repeat runs, with a control signal flat; the % refers to the signal ratio)
Procedure, shortened: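 DRD2-HEK293; 0.1 mM Ro20-1724; cpd 10 min RT; NKH477 200 nM + quinpirole 12 nM, 30 min RT; HTRF cAMP (cAMP-d2/anti-cAMP cryptate), 665/620 nm ratio after 1 h.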

[15] = biological target: 5-hydroxytryptamine receptor 2A (Homo sapiens) (UniProt P28223); assay: 5-hydroxytryptamine receptor 2A (HTR2A) small molecule antagonists, cell-based qHTS assay (AID 1963586); also: nearly all actives have a fitted effect of over 45% in size
Procedure, shortened: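 CHO cells stably expressing human HTR2A were plated for 18 h at 37 C, then loaded with calcium dye for 1 h. Compounds were preincubated 5 min at room temperature before DOI (4 nM solution) was added. Kinetic fluorescence was read for 3 min.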

[16] = biological target: 5-hydroxytryptamine receptor 2A (Homo sapiens) (UniProt P28223); assay: 5-hydroxytryptamine receptor 2A (HTR2A) small molecule agonists, cell-based qHTS assay (AID 1963587); also: nearly all actives have a fitted effect of over 30% in size
Procedure, shortened: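 HTR2A-CHO cells, plated 18 h at 37 C/5% CO2, dye-loaded 1 h at 37 C; compounds in DMSO added by pin tool (agonist mode). Intracellular calcium flux read as kinetic fluorescence on FDSS over 2 min at 1 s intervals.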

[17] = biological target: D(2) dopamine receptor (Homo sapiens) (UniProt P14416); assay: Dopamine D2 receptor (DRD2) small molecule agonists, cell-based qHTS assay (AID 1963594); also: nearly all actives have a fitted effect of over 35% in size; also: potency is read from the fitted curve at half-maximal effect
Procedure, shortened: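 HEK293 cells stably expressing DRD2 were cultured 24 h at 37 C, then given Ro20-1724 (0.1 mM final) and compounds for 10 min at room temperature. NKH477 (200nM) was then added for 30 min. cAMP was read by HTRF.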

[18] = p53 small molecule agonists, cell-based qHTS assay with rat liver microsomes: qHTS cell viability counter screen (AID 1963580); also: nearly all actives have a fitted effect of over 45% in size
Procedure, shortened: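 Counter screen for cytotoxicity under metabolic activation: rat liver microsomes and NADPH, 0.5 mg/mL final each, added with compounds to p53RE-bla HCT-116 cells; 16 h at 37 C, then ATP luminescence read.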

[19] = p53 small molecule agonists, cell-based qHTS assay (AID 1963582; active = well fitted activation curve with a large enough effect in the signal ratio in the repeat runs, not every such curve was filed as active; the % refers to the signal ratio)
Procedure, shortened: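 16 h compound exposure (37 C) of p53 response element–bla cells, preceded by 5 h recovery at 37 C/5% CO2; read-out via LiveBLAzer B/G FRET substrate, 2 h RT, fluorescence intensity.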

Sequence of D(2) dopamine receptor (Homo sapiens) (P14416 whole entry, looked up): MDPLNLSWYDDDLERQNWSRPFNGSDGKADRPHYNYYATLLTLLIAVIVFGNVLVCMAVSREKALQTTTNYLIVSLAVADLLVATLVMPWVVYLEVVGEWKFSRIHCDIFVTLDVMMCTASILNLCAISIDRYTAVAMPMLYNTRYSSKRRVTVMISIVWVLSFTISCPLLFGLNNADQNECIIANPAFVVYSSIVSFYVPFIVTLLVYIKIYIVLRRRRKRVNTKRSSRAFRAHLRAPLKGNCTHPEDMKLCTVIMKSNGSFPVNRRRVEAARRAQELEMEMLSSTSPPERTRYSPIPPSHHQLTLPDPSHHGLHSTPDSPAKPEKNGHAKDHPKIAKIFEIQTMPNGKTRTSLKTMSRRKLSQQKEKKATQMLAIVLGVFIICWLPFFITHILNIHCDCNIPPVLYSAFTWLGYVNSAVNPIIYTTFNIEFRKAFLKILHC
Sequence of 5-hydroxytryptamine receptor 2A (Homo sapiens) (P28223 whole entry, looked up): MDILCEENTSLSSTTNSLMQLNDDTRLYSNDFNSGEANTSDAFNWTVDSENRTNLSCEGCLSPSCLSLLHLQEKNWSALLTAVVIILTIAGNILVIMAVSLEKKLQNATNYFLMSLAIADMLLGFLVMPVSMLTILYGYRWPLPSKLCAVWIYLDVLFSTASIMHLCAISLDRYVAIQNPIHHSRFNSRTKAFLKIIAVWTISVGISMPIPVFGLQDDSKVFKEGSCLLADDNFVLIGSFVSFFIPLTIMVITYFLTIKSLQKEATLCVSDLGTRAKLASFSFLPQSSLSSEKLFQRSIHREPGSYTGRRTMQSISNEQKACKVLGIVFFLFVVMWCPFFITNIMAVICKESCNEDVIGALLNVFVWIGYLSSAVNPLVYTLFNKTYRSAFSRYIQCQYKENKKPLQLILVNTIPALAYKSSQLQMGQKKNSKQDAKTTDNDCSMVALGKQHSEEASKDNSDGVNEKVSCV
Sequence of Gonadotropin-releasing hormone receptor (Homo sapiens) (P30968 whole entry, looked up): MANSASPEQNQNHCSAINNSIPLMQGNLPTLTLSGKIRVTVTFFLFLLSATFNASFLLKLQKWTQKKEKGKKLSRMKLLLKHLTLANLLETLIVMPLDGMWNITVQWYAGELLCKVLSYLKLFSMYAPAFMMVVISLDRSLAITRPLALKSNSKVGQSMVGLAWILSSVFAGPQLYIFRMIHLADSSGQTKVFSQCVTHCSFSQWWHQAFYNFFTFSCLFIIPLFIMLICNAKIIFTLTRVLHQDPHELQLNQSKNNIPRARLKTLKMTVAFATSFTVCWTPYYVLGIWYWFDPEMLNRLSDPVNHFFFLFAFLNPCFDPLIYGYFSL
Sequence of Muscarinic acetylcholine receptor M1 (Homo sapiens) (P11229 whole entry, looked up): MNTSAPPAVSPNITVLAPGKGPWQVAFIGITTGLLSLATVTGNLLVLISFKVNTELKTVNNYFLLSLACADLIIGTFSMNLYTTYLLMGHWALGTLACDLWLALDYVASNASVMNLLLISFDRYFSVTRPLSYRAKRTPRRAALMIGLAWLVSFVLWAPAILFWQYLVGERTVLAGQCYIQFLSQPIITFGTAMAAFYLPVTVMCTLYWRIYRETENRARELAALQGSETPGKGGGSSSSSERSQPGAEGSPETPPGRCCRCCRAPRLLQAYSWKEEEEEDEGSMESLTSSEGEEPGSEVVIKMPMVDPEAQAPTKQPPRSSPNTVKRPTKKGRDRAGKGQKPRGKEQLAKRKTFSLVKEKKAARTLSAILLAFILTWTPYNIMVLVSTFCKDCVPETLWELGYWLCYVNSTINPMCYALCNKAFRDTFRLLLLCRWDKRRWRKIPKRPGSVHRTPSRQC
Sequence of Beta-2 adrenergic receptor (Homo sapiens) (P07550 whole entry, looked up): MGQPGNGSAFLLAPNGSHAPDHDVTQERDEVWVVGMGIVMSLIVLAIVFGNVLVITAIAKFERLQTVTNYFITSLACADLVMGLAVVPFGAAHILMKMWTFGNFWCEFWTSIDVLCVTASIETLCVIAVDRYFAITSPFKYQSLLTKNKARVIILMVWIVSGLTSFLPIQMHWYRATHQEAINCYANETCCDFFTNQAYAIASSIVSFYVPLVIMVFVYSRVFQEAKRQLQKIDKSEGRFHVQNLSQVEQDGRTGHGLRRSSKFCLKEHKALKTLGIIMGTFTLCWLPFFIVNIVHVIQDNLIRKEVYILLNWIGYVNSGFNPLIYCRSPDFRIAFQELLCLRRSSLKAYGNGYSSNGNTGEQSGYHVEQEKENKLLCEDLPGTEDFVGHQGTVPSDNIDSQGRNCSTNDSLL
Sequence of KiSS-1 receptor (Homo sapiens) (Q969F8 whole entry, looked up): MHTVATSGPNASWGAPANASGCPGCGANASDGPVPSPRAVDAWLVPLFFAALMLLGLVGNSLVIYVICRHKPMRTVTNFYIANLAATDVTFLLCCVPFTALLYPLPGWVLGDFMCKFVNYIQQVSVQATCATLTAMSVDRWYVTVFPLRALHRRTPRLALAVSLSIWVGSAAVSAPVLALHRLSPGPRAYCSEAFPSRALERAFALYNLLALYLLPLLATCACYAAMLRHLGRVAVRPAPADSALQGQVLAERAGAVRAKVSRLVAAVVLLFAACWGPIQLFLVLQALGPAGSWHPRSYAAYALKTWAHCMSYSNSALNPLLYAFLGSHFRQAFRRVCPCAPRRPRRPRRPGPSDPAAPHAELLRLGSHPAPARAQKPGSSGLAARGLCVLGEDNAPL

| Structure (SMILES) | Potency [1] | Potency [2] | Potency [3] | Potency [4] | Potency [5] | Potency [6] | Potency [7] | Potency [8] | Potency [9] | Potency [10] | Potency [11] | Potency [12] | Potency [13] | Potency [14] | Potency [15] | Potency [16] | Potency [17] | Potency [18] | Potency [19] |
| --- | --- | --- | --- | --- | --- | --- | --- | --- | --- | --- | --- | --- | --- | --- | --- | --- | --- | --- | --- |
| CCC(C(=O)NC(=O)NC(C)=O)c1ccccc1 (stereo not drawn) | inactive | inactive | inactive | inactive | inactive | inactive | inactive | inactive | inactive | inactive | inactive | inactive | inactive | inactive | – | – | – | – | – |
| CCC(CC)CO | inactive | inactive | inactive | inactive | inactive | inactive | inactive | inactive | inactive | inactive | – | inactive | inactive | inactive | inactive | inactive | inactive | – | – |
| Fc1ccccc1 | inactive | inactive | inactive | inactive | inactive | inactive | – | – | inactive | inactive | inactive | inactive | inactive | inactive | – | – | inactive | inactive | – |
| CCS(=O)(=O)c1ccc(OC)c(C(=O)OC)c1 | inactive | inactive | inactive | inactive | inactive | – | inactive | inactive | inactive | inactive | inactive | inactive | – | inactive | inactive | inactive | – | inactive | inactive |
| O=C1NCCN1 | inactive | inactive | inactive | inactive | inactive | – | inactive | inactive | inactive | inactive | inactive | inactive | – | inactive | – | inactive | inactive | inactive | inactive |
| CC(C)C[C@H]1C(=O)N2CCC[C@H]2[C@]2(O)O[C@](NC(=O)[C@@H]3C=C4c5cccc6[nH]c(Br)c(c56)C[C@H]4N(C)C3)(C(C)C)C(=O)N12 | inactive | inactive | inactive | inactive | inactive | inactive | – | – | – | – | inactive | – | – | – | – | – | 92.3 nM (active) | inactive | – |
| COc1cc(Cl)c(OC)cc1N | inactive | inactive | inactive | inactive | inactive | inactive | inactive | inactive | inactive | inactive | – | – | – | inactive | – | inactive | inactive | – | – |
